Assay results reported in PubChem BioAssay (NCATS).
Results filed as inconclusive are left out. A call without a number means that no potency is given here. Active and inactive are the calls of the source. The call rests on the fitted dose curve; in most records, active means well fitted inhibition curve with a large enough effect; inconclusive means small, poorly fitted or top-dose-only effect; inactive means flat fitted curve, though single readings scatter.

The compounds below were run on CP250 (assay: qHTS profiling for inhibitors of Plasmodium falciparum proliferation (AID 504749; further: nearly all actives have a fitted effect of over 60% in size)). Conditions: P. falciparum in erythrocytes, SYBR Green DNA, 72 h; series mostly up to 28.7 µM.
Method in brief: (§1)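 SYBR Green fluorescence of parasite DNA, read after lysis and overnight dark incubation, measured growth over 72 h in erythrocyte culture at 0.3% parasitemia and 2.5% hematocrit. Data normalised to DMSO and 0.29 uM artemisinin, with plate-drift correction.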
Potency means the concentration at half of the fitted maximal effect.

Compound	Potency
CCCCC[C@H](O)/C=C/[C@H]1[C@H](O)CC(=O)[C@@H]1C/C=C\CCCC(=O)O	inactive
O=C(CCCN1CCC(C(=O)c2ccc(F)cc2)CC1)c1ccc(F)cc1	inactive
C(=C\c1ccncc1)/c1ccccc1	inactive
O=C1N=C2SCCN2C(=O)C1Cc1ccc(Cl)cc1 (stereo not drawn)	inactive
CCCCCCCCCCCC(=O)N(CCO)CCO	inactive
Cc1nc(NS(=O)(=O)c2ccc(N)cc2)nc(C)c1Br	inactive
O=c1[nH]c(=O)n([C@H]2C[C@H](O)[C@@H](CO)O2)cc1/C=C/Br	inactive
CC12CCC(C[N+](C)(CCC[N+](C)(C)C)C1)C2(C)C (stereo not drawn)	inactive
Oc1cccc(O)c1O	inactive
CC(C)NCC(O)COc1ccccc1-n1cccc1 (stereo not drawn)	inactive
F[Si-2](F)(F)(F)(F)F	inactive
CN(Cc1ccccc1)Cc1ccccc1	inactive
OCc1ccccc1	10 µM (active)
O=[n+]1ccn([O-])c2ccccc21	inactive
OCC(O)CO	inactive
CC(=O)NCCCS(=O)(=O)O	inactive
CCN(CC)CCOc1ccc2nc(N(C)C)sc2c1	inactive
Cc1cccc(Nc2ncccc2C(=O)O)c1C	inactive
CCCCC(CC)CCC(CC(C)C)OS(=O)(=O)O (stereo not drawn)	inactive
C[C@H](N)C(=O)N[C@@H](C)P(=O)(O)O	inactive

Compound	Potency
CC(=O)Nc1ccc(NC(=S)NC(=O)c2ccc(C(C)(C)C)cc2)cc1	inactive
CN1CCc2c(c3ccccc3n2Cc2ccccc2)C1	inactive
CO/N=C(\C(=O)N[C@@H]1C(=O)N2C(C(=O)[O-])=C(C[n+]3cccc4c3CCC4)CS[C@H]12)c1csc(N)n1	inactive
Cc1cc(-c2ccc(N=Nc3ccc4c(S(=O)(=O)O)cc(S(=O)(=O)O)c(N)c4c3O)c(C)c2)ccc1N=Nc1ccc2c(S(=O)(=O)O)cc(S(=O)(=O)O)c(N)c2c1O	inactive
CCC(C(=O)NC(N)=O)c1ccccc1 (stereo not drawn)	inactive
Cn1cc(NC(=O)c2cc(NC(=O)c3cc(NC=O)cn3C)cn2C)cc1C(=O)NCCC(=N)N	7.94 µM (active)
CCc1ncnc2cc(OC)c(OC)cc12	inactive
Cc1ncc(C[n+]2csc(CCO)c2C)c(N)n1	inactive
O[C@@H]([C@H](O)[C@H](O)CBr)[C@H](O)CBr	inactive
O=[N+]([O-])c1c(Cl)cccc1-c1c[nH]cc1Cl	inactive
C[C@@](Cc1ccc(O)c(O)c1)(NN)C(=O)O	inactive
CC(=O)Oc1cc(C(F)(F)F)ccc1C(=O)O	inactive
CCCCC	inactive
O=P(O)(O)CP(=O)(O)O	inactive
CCCCC[C@H](O)/C=C/[C@@H]1[C@H]2C/C(=C/CCCC(=O)O)O[C@H]2C[C@H]1O	inactive
C[Si](C)(C)O[Si](C)(C)C	inactive
O.O.O.O.O.O.O.O=S(=O)([O-])[O-].[Co+2]	11.2 µM (active)
Cc1c(C)c2c(c(C)c1OC(=O)CCC(=O)O)CC[C@@](C)(CCC[C@H](C)CCC[C@H](C)CCCC(C)C)O2	inactive
CCOC(=O)c1c[nH]c2cc(OCC(C)C)c(OCC(C)C)cc2c1=O	0.0794 µM (active)

Each compound was assayed on CP252 in the same assay as above. Conditions: P. falciparum in erythrocytes, SYBR Green DNA, 72 h; series mostly up to 28.7 µM.
Method in brief: as §1

Compound	Potency
CCCCC[C@H](O)/C=C/[C@H]1[C@H](O)CC(=O)[C@@H]1C/C=C\CCCC(=O)O	inactive
O=C(CCCN1CCC(C(=O)c2ccc(F)cc2)CC1)c1ccc(F)cc1	inactive
C(=C\c1ccncc1)/c1ccccc1	inactive
O=C1N=C2SCCN2C(=O)C1Cc1ccc(Cl)cc1 (stereo not drawn)	inactive
CCCCCCCCCCCC(=O)N(CCO)CCO	inactive
Cc1nc(NS(=O)(=O)c2ccc(N)cc2)nc(C)c1Br	inactive
O=c1[nH]c(=O)n([C@H]2C[C@H](O)[C@@H](CO)O2)cc1/C=C/Br	inactive
CC12CCC(C[N+](C)(CCC[N+](C)(C)C)C1)C2(C)C (stereo not drawn)	inactive
Oc1cccc(O)c1O	inactive
CC(C)NCC(O)COc1ccccc1-n1cccc1 (stereo not drawn)	inactive
F[Si-2](F)(F)(F)(F)F	inactive
CN(Cc1ccccc1)Cc1ccccc1	inactive
OCc1ccccc1	inactive
O=[n+]1ccn([O-])c2ccccc21	inactive
OCC(O)CO	inactive
CC(=O)NCCCS(=O)(=O)O	inactive
CCN(CC)CCOc1ccc2nc(N(C)C)sc2c1	inactive
Cc1cccc(Nc2ncccc2C(=O)O)c1C	inactive
CCCCC(CC)CCC(CC(C)C)OS(=O)(=O)O (stereo not drawn)	inactive
C[C@H](N)C(=O)N[C@@H](C)P(=O)(O)O	inactive

Compound	Potency
CC(=O)Nc1ccc(NC(=S)NC(=O)c2ccc(C(C)(C)C)cc2)cc1	inactive
CN1CCc2c(c3ccccc3n2Cc2ccccc2)C1	inactive
CO/N=C(\C(=O)N[C@@H]1C(=O)N2C(C(=O)[O-])=C(C[n+]3cccc4c3CCC4)CS[C@H]12)c1csc(N)n1	inactive
Cc1cc(-c2ccc(N=Nc3ccc4c(S(=O)(=O)O)cc(S(=O)(=O)O)c(N)c4c3O)c(C)c2)ccc1N=Nc1ccc2c(S(=O)(=O)O)cc(S(=O)(=O)O)c(N)c2c1O	inactive
CCC(C(=O)NC(N)=O)c1ccccc1 (stereo not drawn)	inactive
Cn1cc(NC(=O)c2cc(NC(=O)c3cc(NC=O)cn3C)cn2C)cc1C(=O)NCCC(=N)N	8.91 µM (active)
CCc1ncnc2cc(OC)c(OC)cc12	inactive
Cc1ncc(C[n+]2csc(CCO)c2C)c(N)n1	inactive
O[C@@H]([C@H](O)[C@H](O)CBr)[C@H](O)CBr	inactive
O=[N+]([O-])c1c(Cl)cccc1-c1c[nH]cc1Cl	inactive
C[C@@](Cc1ccc(O)c(O)c1)(NN)C(=O)O	inactive
CC(=O)Oc1cc(C(F)(F)F)ccc1C(=O)O	inactive
CCCCC	inactive
O=P(O)(O)CP(=O)(O)O	inactive
CCCCC[C@H](O)/C=C/[C@@H]1[C@H]2C/C(=C/CCCC(=O)O)O[C@H]2C[C@H]1O	inactive
C[Si](C)(C)O[Si](C)(C)C	inactive
O.O.O.O.O.O.O.O=S(=O)([O-])[O-].[Co+2]	11.2 µM (active)
Cc1c(C)c2c(c(C)c1OC(=O)CCC(=O)O)CC[C@@](C)(CCC[C@H](C)CCC[C@H](C)CCCC(C)C)O2	inactive
CCOC(=O)c1c[nH]c2cc(OCC(C)C)c(OCC(C)C)cc2c1=O	0.0891 µM (active)
